{
  "source": "PubChem BioAssay AID1346378",
  "about": "(National Center for Advancing Translational Sciences (NCATS), 2018)",
  "note": "About 540 (0.13%) of roughly 420,000 compounds were called active. No stated cut-off is given here; in the data, active means activity change below about -50%; inconclusive means mostly about -30% to -49%; inactive means weaker than that. This excerpt belongs to a sample that is enriched for actives.",
  "data": [
    {"target": "Phosphatidylinositol 4-kinase type 2-alpha (Homo sapiens) (UniProt Q9BTU6)", "sequence (Q9BTU6 whole entry, looked up)": "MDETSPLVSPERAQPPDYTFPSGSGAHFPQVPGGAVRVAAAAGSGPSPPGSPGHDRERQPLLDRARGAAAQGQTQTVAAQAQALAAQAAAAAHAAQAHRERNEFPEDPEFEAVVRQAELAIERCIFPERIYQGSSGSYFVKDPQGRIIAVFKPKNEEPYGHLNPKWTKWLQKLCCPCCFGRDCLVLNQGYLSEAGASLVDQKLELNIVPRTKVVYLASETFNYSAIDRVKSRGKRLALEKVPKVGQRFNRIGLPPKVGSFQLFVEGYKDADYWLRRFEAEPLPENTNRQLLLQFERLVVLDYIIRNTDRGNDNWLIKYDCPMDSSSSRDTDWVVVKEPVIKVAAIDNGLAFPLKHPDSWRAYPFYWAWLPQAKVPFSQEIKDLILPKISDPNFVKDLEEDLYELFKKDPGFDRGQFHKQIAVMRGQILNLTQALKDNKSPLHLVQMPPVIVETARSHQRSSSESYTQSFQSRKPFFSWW", "assay": "qHTS for small molecular inhibitors of PI4K2A;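 on activity change, negative = inhibition: -100% = wells without enzyme as full effect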", "settings": "purified PI4K2A, ADP-Glo luminescence, 1 h; at 76.9 µM, active compounds read low", "from_the_text": "The phosphatidylinositol 4-phosphate (PI4P) is emerging as a key regulator of lipid transfer in ER-membrane contact sites. The four different phosphatidylinositol 4-kinase (PI4K) enzymes generate PI4P in different membrane compartments supporting distinct cellular processes many of which are crucial for the maintenance of cellular integrity but also hijacked by intracellular pathogens. The goal of this screening project is to search for small molecular inhibitors of PI4K2A based on a high throughput screening strategy.The ADP-Glo assay was used as a starting point to develop a miniaturized version for HTS applications. To implement the HTS screen, the PI4K ADP-Glotrade mark Kinase assay (Promega, V9102) was miniaturized for the 1536-well format used at NCGC.\nFor the robotic screening, the ADP-Glo assay using the ADP-Glotrade mark Kinase Assay kit from Promega was miniaturized and optimized on 1536-well white solid bottom plates (Greiner Bio-one). The substrate, 1.2 mM PI, prepared in the assay buffer (40mM Tris pH7.5, 20mM MgCl2, 1mM EGTA, 0.4% Triton X-100, 0.5mM DTT, 0.5mg/ml BSA) and PI4K2A enzyme, diluted also in the assay buffer to 4ug/mL, were dispensed onto the plates in equal volumes (1microl/well), pinned with 23 nL/well tested compounds or control followed by dispensation of 1microl/well 300microM ATP. The plates were incubated for one hour. Then, 2 µL/well of ADP-Glo reagent was added and incubated for 40 minutes. Next, 4microL/well of Kinase Detection Buffer was added to the plates and incubated for additional 40 minutes. All incubation steps were performed at ambient temperature. The resulting luminescence signal was measured on Viewlux plate reader (PerkinElmer). Adenosine, a partial non-specific inhibitor, was used as a positive control at 100microM final concentration to assess the assay's quality and plate-to-plate reproducibility. We also used \"no enzyme\" control to gauge the assay's maximal potential inhibition (IC100).", "values": [
      {"smiles": "C=CCN1C(=O)NC(=O)/C(=C/c2ccc(OCC(=O)Nc3ccc(C)cc3)cc2)C1=O", "activity change, negative = inhibition": "-53.5% (active)"},
      {"smiles": "CCC(=O)c1ccc(OCC(=O)N2CCN(CC(=O)Nc3ccc(C)cc3)CC2)cc1", "activity change, negative = inhibition": "-4.83% (inactive)"},
      {"smiles": "C=CCN(CC=C)C(=O)Nc1ccc(OCC)cc1", "activity change, negative = inhibition": "7.59% (inactive)"},
      {"smiles": "CO[C@]12CC[C@@]3(C[C@@H]1[C@](C)(O)C(C)(C)C)[C@@H]1Cc4ccc(O)c5c4[C@@]3(CCN1CC1CC1)[C@H]2O5", "activity change, negative = inhibition": "inactive"},
      {"smiles": "CCCOC(=O)c1cncn1C(C)c1ccccc1", "note": "(stereo not given)", "activity change, negative = inhibition": "-0.694% (inactive)"}
    ]}
  ]
}
